This passage reports Potency and outcome results from PubChem BioAssay (Tox21).

A number with no mark means an inactive call. Results filed as inconclusive are left out. Calls of active or inactive are those of the source. Unless noted, calls come from the whole dose curve.

Experiment [1] in a line: Nuclear factor erythroid 2-related factor 2/antioxidant responsive element (Nrf2/ARE) small molecule agonists: qHTS cell viability counter screen in human keratinocytes (AID 1919968; active = well fitted curve in the direction sought with a large enough effect in the repeat runs; an effect the other way counts as inactive or inconclusive; note: nearly all actives have a fitted effect of over 55% in size). The gist of the method: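 Cells of the KeratinoSens line were plated at 1,500 per well and left for 5 h before compound transfer from DMSO stocks. After a 23 h incubation (37 C, 5% CO2), CellTiter-Fluor was added. Signal was taken as fluorescence intensity 1 h later.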
For orientation: qHTS replaces the single test concentration by a dilution series.

The nature of experiment [2]: Nuclear factor erythroid 2-related factor 2/antioxidant responsive element (Nrf2/ARE) small molecule agonists: luciferase reporter gene qHTS assay in human keratinocytes (AID 1919969). Note: nearly all actives have a fitted effect of over 35% in size. Note: potency is the fitted concentration of half-maximal effect.
Experiment [3] has as its target Gonadotropin-releasing hormone receptor (Homo sapiens) (UniProt P30968). Description: Human gonadotropin-releasing hormone receptor (GnRHR) small molecule agonists, calcium flux assay in GnRHR-HEK293 cells (AID 1920063). Note: nearly all actives have a fitted effect of over 35% in size. The gist of the method:
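Compounds dissolved in DMSO are pin-transferred onto dye-loaded GnRHR-HEK293 cells, which were seeded 18 h before at 37 C/5% CO2. Calcium signal is read as fluorescence intensity at 1 s intervals for 3 min.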
On the technique in general: Calcium flux is commonly read through the fluorescence of an indicator in the cells.

Experiment [4] has as its target KiSS-1 receptor (Homo sapiens) (UniProt Q969F8). The experiment is described as follows: Human kisspeptin (KISS1R) small molecule agonists, calcium flux assay in KISS1R-HEK293 cells (AID 1920064; active = well fitted curve in the direction sought with a large enough effect in the repeat runs; an effect the other way counts as inactive or inconclusive). An outline of the steps: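 Cell line: HEK293, stable human KISS1R. Dye loading 1 h at 37 C after 18 h culture. Read: kinetic fluorescence, 480/540 nm, 3 min at 1 s intervals.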

A short description of experiment [5]: G protein-coupled receptor (GPCR) small molecule agonists, calcium flux assay: HEK293 wild type cell line counter screen (AID 1920065). The gist of the method:
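Tox21 10K compounds, 15 concentrations each in triplicate, pin-transferred in DMSO onto dye-loaded cells; kinetic read at 480/540 nm for 3 min, 1 s intervals.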

Experiment [6] is described as follows: p53 small molecule agonists, cell-based qHTS assay with human liver microsomes (AID 1963577).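 Note: p53 response element beta-lactamase reporter cells with liver microsomes plus NADPH.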 The gist of the method: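 HLM-supplemented p53RE-bla reporter assay: 16 h compound exposure at 37 C, microsomes and NADPH each 0.5 mg/mL final, read by fluorescence intensity.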
A short description of experiment [7]: p53 small molecule agonists, cell-based qHTS assay with rat liver microsomes (AID 1963578). An outline of the steps:
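Quantitative HTS of the Tox21 10K library: p53RE-bla cells, rat liver microsomes plus NADPH at 0.5 mg/mL final each, 16 h at 37 C, beta-lactamase fluorescence detection.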

Experiment [8] in a line: p53 small molecule agonists, cell-based qHTS assay with rat liver microsomes: qHTS cell viability counter screen (AID 1963580). Note: nearly all actives have a fitted effect of over 45% in size. The gist of the method:
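Luminescent ATP readout (CellTiter-Glo, 30 min at room temperature) reports viability of p53RE-bla HCT-116 cells after 16 h at 37 C with test compounds under metabolic activation by rat liver microsomes and NADPH at 0.5 mg/mL final each.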

A short description of experiment [9]: p53 small molecule agonists, cell-based qHTS assay: qHTS cell viability counter screen (AID 1963581). Note: nearly all actives have a fitted effect of over 45% in size. An outline of the steps: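 ATP content measured by luminescence in HCT-116 p53RE-bla cells treated 16 h at 37 C, same wells as the reporter screen.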
Experiment [10] can be described thus: p53 small molecule agonists, cell-based qHTS assay (AID 1963582; active = well fitted activation curve with a large enough effect in the signal ratio in the repeat runs, not every such curve was filed as active; the % refers to the signal ratio). An outline of the steps:
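16 h compound exposure (37 C) of p53 response element–bla cells, preceded by 5 h recovery at 37 C/5% CO2; read-out via LiveBLAzer B/G FRET substrate, 2 h RT, fluorescence intensity.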

Experiment [11] addresses 5-hydroxytryptamine receptor 2A (Homo sapiens) (UniProt P28223). The experiment is described as follows: 5-hydroxytryptamine receptor 2A (HTR2A) small molecule antagonists, cell-based qHTS assay (AID 1963586). Note: nearly all actives have a fitted effect of over 45% in size. An outline of the steps: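 CHO cells stably expressing human HTR2A were plated for 18 h at 37 C, then loaded with calcium dye for 1 h. Compounds were preincubated 5 min at room temperature before DOI (4 nM solution) was added. Kinetic fluorescence was read for 3 min.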

For experiment [12] the target is unchanged. The experiment is described as follows: 5-hydroxytryptamine receptor 2A (HTR2A) small molecule agonists, cell-based qHTS assay (AID 1963587). Note: nearly all actives have a fitted effect of over 30% in size. The gist of the method: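 HTR2A-CHO cells, plated 18 h at 37 C/5% CO2, dye-loaded 1 h at 37 C; compounds in DMSO added by pin tool (agonist mode). Intracellular calcium flux read as kinetic fluorescence on FDSS over 2 min at 1 s intervals.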

For experiment [13], the target named is Muscarinic acetylcholine receptor M1 (Homo sapiens) (UniProt P11229). The experiment is described as follows: Cholinergic receptor muscarinic 1 (CHRM1) small molecule antagonists, cell-based qHTS assay (AID 1963588). Note: nearly all actives have a fitted effect of over 40% in size. The gist of the method:
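Compounds were tested at 15 concentrations in three independent runs. Dye-loaded CHRM1-CHO cells were exposed 5 min at room temperature before stimulation by acetylcholine added at 50nM. Intracellular calcium was read kinetically on FDSS for 3 min.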

Experiment [14] shares this target. Description: Cholinergic receptor muscarinic 1 (CHRM1) small molecule agonists, cell-based qHTS assay (AID 1963589). Note: nearly all actives have a fitted effect of over 35% in size. The gist of the method:
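Homogeneous fluorescence calcium flux, agonist mode. Human M1-expressing CHO cells; compound dosed at 15 concentrations, three independent runs; signal sampled every 1 sec.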

The target of experiment [15] is Beta-2 adrenergic receptor (Homo sapiens) (UniProt P07550). The experiment is described as follows: Adrenergic beta2 receptor (ADRB2) small molecule antagonists, cell-based qHTS assay (AID 1963592). Note: series mostly up to about 92 µM; nearly all actives have a fitted effect of over 50% in size. An outline of the steps: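 Assay format: CHO-ADRB2 cells, 18-20hr seeding at 37C/5% CO2, then compound plus 1nM isoproterenol agonist mix for 0.5hr RT. Homogeneous time-resolved fluorescence cAMP detection after 1hr, expressed as 665/615 nm ratio.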

In experiment [16] the target is D(2) dopamine receptor (Homo sapiens) (UniProt P14416). Description: Dopamine D2 receptor (DRD2) small molecule agonists, cell-based qHTS assay (AID 1963594). Note: nearly all actives have a fitted effect of over 35% in size. The gist of the method: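 HEK293 cells stably expressing DRD2 were cultured 24 h at 37 C, then given Ro20-1724 (0.1 mM final) and compounds for 10 min at room temperature. NKH477 (200nM) was then added for 30 min. cAMP was read by HTRF.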

The target is the same in experiment [17]. Description: Dopamine D2 receptor (DRD2) small molecule antagonists, cell-based qHTS assay (AID 1963595; active = well fitted inhibition curve with a large enough effect in the signal ratio in the repeat runs, with a control signal flat; the % refers to the signal ratio). The gist of the method:
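DRD2-HEK293; 0.1 mM Ro20-1724; cpd 10 min RT; NKH477 200 nM + quinpirole 12 nM, 30 min RT; HTRF cAMP (cAMP-d2/anti-cAMP cryptate), 665/620 nm ratio after 1 h.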

The nature of experiment [18]: cAMP Responsive Elements (CRE) small molecule agonists, cell-based qHTS assay (AID 1963590). The gist of the method:
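HEK 293T cells stably bearing CRE-bla were plated at 2,000 cells per well and rested 18 h. Compounds, positive controls or DMSO were added for 3 h at 37 C. LiveBLAzer B/G substrate was then loaded for 2 h at room temperature.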

Experiment [19] can be described thus: cAMP Responsive Elements (CRE) small molecule antagonists, cell-based qHTS assay (AID 1963591; active = well fitted inhibition curve with a large enough effect in the signal ratio in the repeat runs, not every such curve was filed as active; the % refers to the signal ratio). The gist of the method:
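First, CRE-bla HEK293T cells settled 18 h at 37 C. Next, compound and 0.25 uM final NKH477 were applied for 3 h. Last, LiveBLAzer B/G substrate was loaded for 2 h at room temperature.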

Gonadotropin-releasing hormone receptor (Homo sapiens), sequence (P30968 whole entry, looked up): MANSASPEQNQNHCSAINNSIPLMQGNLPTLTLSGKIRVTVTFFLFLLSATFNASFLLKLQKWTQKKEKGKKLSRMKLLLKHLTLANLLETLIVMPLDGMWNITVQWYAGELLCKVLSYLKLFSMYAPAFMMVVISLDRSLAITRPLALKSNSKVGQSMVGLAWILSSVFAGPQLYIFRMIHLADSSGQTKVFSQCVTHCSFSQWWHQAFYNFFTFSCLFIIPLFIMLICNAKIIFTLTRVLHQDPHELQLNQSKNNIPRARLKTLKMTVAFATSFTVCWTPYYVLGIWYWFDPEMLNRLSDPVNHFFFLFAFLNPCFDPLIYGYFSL
Beta-2 adrenergic receptor (Homo sapiens), sequence (P07550 whole entry, looked up): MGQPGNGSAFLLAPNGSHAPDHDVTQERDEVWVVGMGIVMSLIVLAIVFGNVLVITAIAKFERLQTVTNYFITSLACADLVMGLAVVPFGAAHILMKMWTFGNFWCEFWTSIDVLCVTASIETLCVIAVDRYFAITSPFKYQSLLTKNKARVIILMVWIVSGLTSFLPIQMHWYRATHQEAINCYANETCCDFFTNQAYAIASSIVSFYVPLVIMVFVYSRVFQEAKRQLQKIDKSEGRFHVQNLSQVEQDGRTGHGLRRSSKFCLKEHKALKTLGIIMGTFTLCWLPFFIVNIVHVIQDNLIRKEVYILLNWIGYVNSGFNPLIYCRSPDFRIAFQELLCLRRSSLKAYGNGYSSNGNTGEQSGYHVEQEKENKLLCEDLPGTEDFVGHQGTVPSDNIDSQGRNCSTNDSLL
D(2) dopamine receptor (Homo sapiens), sequence (P14416 whole entry, looked up): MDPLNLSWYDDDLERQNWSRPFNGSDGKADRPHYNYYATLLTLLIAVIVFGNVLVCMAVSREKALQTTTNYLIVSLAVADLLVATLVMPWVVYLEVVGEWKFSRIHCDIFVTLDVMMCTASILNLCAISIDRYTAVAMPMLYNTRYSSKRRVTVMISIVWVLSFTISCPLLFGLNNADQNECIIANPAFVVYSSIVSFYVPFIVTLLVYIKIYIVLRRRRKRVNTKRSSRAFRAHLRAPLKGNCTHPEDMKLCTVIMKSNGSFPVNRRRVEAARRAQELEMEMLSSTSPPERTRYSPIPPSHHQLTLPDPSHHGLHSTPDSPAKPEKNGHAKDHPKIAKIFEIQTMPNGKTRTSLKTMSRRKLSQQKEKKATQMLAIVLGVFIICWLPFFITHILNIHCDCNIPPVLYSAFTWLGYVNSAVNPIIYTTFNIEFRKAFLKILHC
5-hydroxytryptamine receptor 2A (Homo sapiens), sequence (P28223 whole entry, looked up): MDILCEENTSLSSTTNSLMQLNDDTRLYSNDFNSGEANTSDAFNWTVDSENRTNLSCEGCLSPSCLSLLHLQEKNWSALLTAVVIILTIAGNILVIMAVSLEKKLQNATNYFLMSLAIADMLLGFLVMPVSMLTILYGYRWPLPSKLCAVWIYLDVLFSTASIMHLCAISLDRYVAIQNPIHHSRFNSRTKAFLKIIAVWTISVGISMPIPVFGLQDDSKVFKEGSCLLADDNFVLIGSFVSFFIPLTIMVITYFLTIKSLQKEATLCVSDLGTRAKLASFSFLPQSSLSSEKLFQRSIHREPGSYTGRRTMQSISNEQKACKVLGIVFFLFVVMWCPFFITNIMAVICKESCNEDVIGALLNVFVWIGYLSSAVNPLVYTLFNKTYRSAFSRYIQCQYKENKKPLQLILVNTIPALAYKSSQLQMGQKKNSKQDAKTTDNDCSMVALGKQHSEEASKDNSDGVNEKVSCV
Muscarinic acetylcholine receptor M1 (Homo sapiens), sequence (P11229 whole entry, looked up): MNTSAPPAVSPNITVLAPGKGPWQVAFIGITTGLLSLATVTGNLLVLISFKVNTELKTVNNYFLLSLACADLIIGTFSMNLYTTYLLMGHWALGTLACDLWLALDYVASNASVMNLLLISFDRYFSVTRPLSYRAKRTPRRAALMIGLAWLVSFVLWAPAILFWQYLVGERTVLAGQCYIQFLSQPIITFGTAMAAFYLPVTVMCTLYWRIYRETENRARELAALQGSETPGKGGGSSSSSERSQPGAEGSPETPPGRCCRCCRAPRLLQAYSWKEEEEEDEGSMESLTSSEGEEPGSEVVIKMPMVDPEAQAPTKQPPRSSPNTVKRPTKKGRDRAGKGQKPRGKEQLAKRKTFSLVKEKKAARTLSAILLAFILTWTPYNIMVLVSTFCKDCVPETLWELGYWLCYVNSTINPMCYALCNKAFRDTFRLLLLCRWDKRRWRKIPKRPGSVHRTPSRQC
KiSS-1 receptor (Homo sapiens), sequence (Q969F8 whole entry, looked up): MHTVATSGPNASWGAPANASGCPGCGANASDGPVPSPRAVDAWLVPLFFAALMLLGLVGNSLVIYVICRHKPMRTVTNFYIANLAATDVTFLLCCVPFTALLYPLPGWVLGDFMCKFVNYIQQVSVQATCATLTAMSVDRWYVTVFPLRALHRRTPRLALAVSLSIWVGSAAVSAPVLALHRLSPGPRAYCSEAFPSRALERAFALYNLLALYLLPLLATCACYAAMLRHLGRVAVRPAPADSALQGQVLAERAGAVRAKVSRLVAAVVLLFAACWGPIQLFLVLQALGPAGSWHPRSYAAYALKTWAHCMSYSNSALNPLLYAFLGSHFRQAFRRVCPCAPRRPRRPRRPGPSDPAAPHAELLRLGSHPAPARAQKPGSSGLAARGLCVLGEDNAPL

Turning to `N[C@H]1C(O)O[C@H](CO)[C@H](O)[C@@H]1O` (stereo partly drawn), the Potency entry in experiment [1], in [2], in experiment [3], in experiment [6], in experiment [7] and in experiment [8] was “inactive” each time. The Potency entry in experiment [9], in experiment [10], in [11], in experiment [12], in experiment [13] and in experiment [14] was “inactive” in each case. The Potency result in experiment [15], in experiment [16] and in experiment [17] was “inactive” each time. Also, the outcome in experiment [4] and in experiment [5] was inactive.

Take `CCN(CC)CCNC(=O)COc1ccc(Cl)cc1`: the Potency result in experiment [1], in experiment [2], in [3], in experiment [6], in [7] and in [8] was “inactive” in each case. In addition, the Potency entry in experiment [9], in experiment [10], in [12], in [13], in [14] and in [18] was “inactive” throughout. For the same compound, the Potency result in experiment [19], in [16] and in experiment [17] was “inactive” each time. The result in experiment [4] and in [5] was inactive.

As for `CC(C)(C)C(=O)NCCCC(=O)O`, the Potency entry in experiment [1], in [2], in experiment [3], in experiment [6], in experiment [7] and in experiment [8] was “inactive” each time. In addition, the Potency result in experiment [9], in [10], in [12], in [13], in [14] and in experiment [18] was “inactive” throughout. For the same compound, the Potency result in [19], in [15], in [16] and in experiment [17] was “inactive” each time. The result in experiment [4] and in experiment [5] was inactive.

Take `C=CCc1ccccc1OCC(O)CNC(C)C` (stereo not drawn): the Potency entry in experiment [1], in [2], in [3], in [6], in [7] and in [8] was “inactive” throughout. Further, the Potency entry in experiment [9], in experiment [10], in [11], in experiment [13], in experiment [14] and in experiment [18] was “inactive” in each case. Also, the Potency result in experiment [19], in experiment [16] and in [17] was “inactive” each time. Also, the outcome in experiment [4] and in experiment [5] was inactive.

Turning to `O=CN1CCCCC1`, the Potency entry in experiment [1], in experiment [2], in experiment [3], in experiment [6], in experiment [7] and in [8] was “inactive” each time. The Potency entry in experiment [9], in [10], in experiment [12], in [13], in experiment [18] and in [19] was “inactive” throughout. Moreover, the Potency entry in experiment [15], in experiment [16] and in experiment [17] was “inactive” throughout. Besides, the result in experiment [4] and in experiment [5] was inactive.

In the case of `CCN1CCCC1CN` (stereo not drawn), the Potency result in [1], in [2], in experiment [3], in [6], in [7] and in experiment [8] was “inactive” throughout. Moreover, the Potency entry in [9], in experiment [10], in [12], in experiment [13], in experiment [18] and in experiment [19] was “inactive” in each case. Besides, the Potency result in experiment [15], in [16] and in experiment [17] was “inactive” throughout. In addition, the outcome in [4] and in [5] was inactive.

With `OCCNCc1ccccc1`, the Potency result in experiment [1], in experiment [3], in [6], in experiment [7], in [8] and in [9] was “inactive” in each case. Besides, the Potency entry in experiment [10], in experiment [12], in experiment [14], in [18], in experiment [19] and in experiment [17] was “inactive” each time. Besides, the Potency in experiment [2] is 68.6 µM (active). Also, the outcome in experiment [4] and in experiment [5] was inactive.
